Experimental data: PubChem BioAssay (NCATS)
Inconclusive results are not listed. Where a call stands in place of a potency, no number is given. A number with no mark means an inactive call. The source made the active and inactive calls. Calls follow the shape of the dose curve; as a rule, active = well fitted curve in the direction sought with a large enough effect; inconclusive = small, poorly fitted or top-dose-only effect, or another doubt; inactive = no such curve, though single readings can be large; an effect the other way counts as inactive or inconclusive.

Assays:
[1] = tested on: Zika virus NS2B-NS3 protease; assay: Primary screen GU AMC qHTS for Zika virus inhibitors (AID 1347154); also: nearly all actives have a fitted effect of over 70% in size; also: potency is read from the fitted curve at half-maximal effect
Procedure, shortened: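 Unlinked Zika NS2B hydrophilic domain–NS3 protease complex at 25 nM in 10 mM Tris-HCl pH 8.0, 0.01% Tween 20, with an AMC peptide substrate. Fluorescence change (340/450 nm) over 15 min at room temperature, normalized to controls, fitted to 4-parameter Hill.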

[2] = target: Protein phosphatase 1D (Homo sapiens) (UniProt O15297); assay: RapidFire Mass Spectrometry qHTS Assay for Modulators of WT P53-Induced Phosphatase 1 (WIP1) (AID 1347424);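 also: amount of dephosphorylated VEPPL-S-QETFS peptide product formed by WIP1; series mostly up to about 63 µM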
Protein phosphatase 1D (Homo sapiens), sequence (O15297 whole entry, looked up): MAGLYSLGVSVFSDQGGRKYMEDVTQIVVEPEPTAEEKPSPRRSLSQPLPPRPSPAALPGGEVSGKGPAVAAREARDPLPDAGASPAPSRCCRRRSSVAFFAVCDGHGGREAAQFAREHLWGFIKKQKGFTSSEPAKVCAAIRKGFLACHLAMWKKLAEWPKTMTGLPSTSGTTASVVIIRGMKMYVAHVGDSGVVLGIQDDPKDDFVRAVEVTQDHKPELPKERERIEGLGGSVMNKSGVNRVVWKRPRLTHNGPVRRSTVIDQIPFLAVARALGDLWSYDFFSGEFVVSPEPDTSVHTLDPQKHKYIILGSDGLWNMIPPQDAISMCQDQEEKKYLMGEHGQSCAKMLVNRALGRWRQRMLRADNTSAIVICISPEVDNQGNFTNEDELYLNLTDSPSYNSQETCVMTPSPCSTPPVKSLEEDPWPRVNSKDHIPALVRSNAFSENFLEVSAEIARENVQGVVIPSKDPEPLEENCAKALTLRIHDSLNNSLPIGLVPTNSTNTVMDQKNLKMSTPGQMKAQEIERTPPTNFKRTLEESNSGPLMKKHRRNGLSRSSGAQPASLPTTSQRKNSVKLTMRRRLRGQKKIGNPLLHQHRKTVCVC
Procedure, shortened: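 10 nM WIP1 preincubated with compounds 1 hr at room temperature in pH 7.5 Tris buffer with 30 mM MgCl2, 1 mM TCEP; 2 uM VEPPL-pS-QETFS phosphopeptide for 5 min, formic acid quench; dephosphorylated product quantified by RapidFire MS against labelled standard.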

[3] = qHTS to identify inhibitors of the type 1 interferon - major histocompatibility complex class I in skeletal muscle: primary screen against the NCATS Pharmaceutical Collection (AID 1347407);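 also: luminescence of HiBiT knocked into endogenous HLA-B as interferon-induced MHC class I level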; also: potency is read from the fitted curve at half-maximal effect
Procedure, shortened: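 Cells were seeded with 4 ng/ml IFN-beta, incubated 1 h, then dosed with compounds over eight 1:5 steps up to 46 uM final. After 24 h at 37 C, HiBiT lytic reagent was added and luminescence read after 10 min lysis in the dark.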

[4] = qHTS to identify inhibitors of the type 1 interferon - major histocompatibility complex class I in skeletal muscle: primary screen against the NCATS Mechanism Interrogation Plate v5.0 (MIPE) Libary (AID 1347411); also: nearly all actives have a fitted effect of over 65% in size
Procedure, shortened: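 Cells were genome-edited human myoblasts carrying a HiBit tag on endogenous HLA-B. They were treated with IFN-beta (4.0 ng/ml) and titrated compounds (top 46 uM) for 24 hrs before lytic HiBiT detection.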

[5] = tested on: Zika virus NS2B-NS3 protease (unlinked complex); assay: Primary screen GU Rhodamine qHTS for Zika virus inhibitors: Unlinked NS2B-NS3 protease assay (AID 1347159); also: nearly all actives have a fitted effect of over 60% in size
Procedure, shortened: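 Compounds, tested up to 114 microM, were incubated for 15 minutes with 25 nM unlinked NS2B-NS3 protease at pH 8.0. Cleavage of 1.5 microM Rhodamine110 substrate was then followed by fluorescence for 15 minutes.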

[6] = tested on: Zika virus NS2B-NS3 protease (linked construct); assay: Primary screen NINDS Rhodamine qHTS for Zika virus inhibitors (AID 1347160); conditions: outcome: dose series up to 57.1 µM unless noted; also: nearly all actives have a fitted effect of over 55% in size
Procedure, shortened: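 Percent inhibition, normalized to uninhibited and enzyme-free controls, is fitted to a 4-parameter Hill equation. Fluorescence change comes from a 15-min cleavage of 1.5 microM bis-peptide Rhodamine110 substrate by 25 nM linked NS2B-NS3 at room temperature.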

In the case of `CCn1cc(C(=O)O)c(=O)c2cc(F)c(N3CCN(C)CC3)cc21`, the Potency [1] is reported as “inactive” and the outcome [2] is reported as “inactive”.

In the case of `CN1CCCC(n2nc(Cc3ccc(Cl)cc3)c3ccccc3c2=O)CC1` (configuration not stated), the Potency [1] is reported as “inactive”, the Potency [3] is reported as “inactive” and the outcome [2] is reported as “inactive”.

For `O[C@@H](CNC[C@H](O)[C@H]1CCc2cc(F)ccc2O1)[C@@H]1CCc2cc(F)ccc2O1`, the Potency [1] was “inactive”, the Potency [3] was 26.4 µM (active) and the outcome [2] was “inactive”.

For `C[C@@H]1C[C@H]2[C@@H]3CCC4=CC(=O)C=C[C@]4(C)[C@@]3(Cl)[C@@H](O)C[C@]2(C)[C@@]1(OC(=O)c1ccco1)C(=O)CCl`, the Potency [1] was “inactive”, the Potency [3] was “inactive” and the outcome [2] was “inactive”.

With `O=C(N[C@H](CO)[C@H](O)c1ccc([N+](=O)[O-])cc1)C(Cl)Cl` the Potency [1] was “inactive”, the Potency [3] was “inactive” and the outcome [2] was “inactive”.

With `CCc1c2c(nc3ccc(OC(=O)N4CCC(N5CCCCC5)CC4)cc13)-c1cc3c(c(=O)n1C2)COC(=O)[C@]3(O)CC` the Potency [1] was 5.73 µM (active) and the outcome [2] was “inactive”.

For `CCN(C)C(=O)Oc1cccc([C@H](C)N(C)C)c1`, the Potency [1] was “inactive”, the Potency [3] was “inactive” and the outcome [2] was “inactive”.

For `Cc1ccnc2c1NC(=O)c1cccnc1N2C1CC1`, the Potency [1] was “inactive”, the Potency [3] was “inactive” and the outcome [2] was “inactive”.

With `N[C@@H](C(=O)N[C@@H]1C(=O)N2C(C(=O)O)=C(Cl)CS[C@H]12)c1ccccc1` the Potency [1] was “inactive”, the activity change, negative = inhibition [3] was 3% [at 9.18 µM] and the activity change, negative = inhibition [2] was -1.8% [at 12.6 µM].

With `C1CCC(C(CC2CCCCN2)C2CCCCC2)CC1` (configuration not stated) the Potency [1] was “inactive” and the outcome [2] was “inactive”.

In the case of `CO[C@@]12[C@H](COC(N)=O)C3=C(C(=O)C(C)=C(N)C3=O)N1C[C@@H]1N[C@@H]12`, the Potency [1] is reported as “inactive” and the outcome [2] is reported as “inactive”.

For `CCOC(=O)[C@H](CCc1ccccc1)N[C@H]1CCc2ccccc2N(CC(=O)O)C1=O`, the Potency [1] was “inactive” and the Potency [4] was “inactive”.

For `N=C(N)c1ccc(OCCCCCOc2ccc(C(=N)N)cc2)cc1`, the Potency [1] was “inactive” and the outcome [2] was “inactive”.

In the case of `NC1(c2ccc(-c3nc4ccn5c(=O)[nH]nc5c4cc3-c3ccccc3)cc2)CCC1`, the Potency [5] is reported as “inactive”, the outcome [6] is reported as “inactive” and the outcome [2] is reported as “inactive”.

With `CC(C)OC(=O)OCOP(=O)(CO[C@H](C)Cn1cnc2c(N)ncnc21)OCOC(=O)OC(C)C` the Potency [1] was “inactive”, the Potency [3] was “inactive” and the outcome [2] was “inactive”.

For `Nc1ccc(S(=O)(=O)Nc2ccccn2)cc1`, the Potency [1] was “inactive”, the Potency [3] was “inactive” and the outcome [2] was “inactive”.

For `Cc1noc(NS(=O)(=O)c2ccc(N)cc2)c1C`, the Potency [1] was “inactive” and the outcome [2] was “inactive”.

With `COc1cc([C@@H]2c3cc4c(cc3[C@H](O)[C@H]3COC(=O)[C@H]23)OCO4)cc(OC)c1OC` the Potency [1] was “inactive”, the Potency [3] was “inactive” and the outcome [2] was “inactive”.

For `O=S(=O)(c1cccc2cnccc12)N1CCCNCC1`, the Potency [1] was “inactive”, the Potency [4] was “inactive” and the outcome [2] was “inactive”.

For `CCn1cc(C(=O)O)c(=O)c2cc(F)c(N3CCNCC3)nc21`, the Potency [1] was “inactive”, the Potency [3] was “inactive” and the outcome [2] was “inactive”.

In the case of `CNS(=O)(=O)Cc1ccc2[nH]cc(CCN(C)C)c2c1`, the Potency [3] is reported as “inactive” and the outcome [2] is reported as “inactive”.

For `NCCCC(O)(P(=O)(O)O)P(=O)(O)O`, the Potency [1] was “inactive”, the Potency [3] was “inactive” and the Potency [4] was “inactive”. The outcome [2] was “inactive”.

In the case of `CN1CCN(c2c(F)cc3c(=O)c(C(=O)O)cn(CCF)c3c2F)CC1`, the Potency [1] is reported as “inactive” and the outcome [2] is reported as “inactive”.

With `Nc1nc(N)nc(-c2cc(Cl)ccc2Cl)n1` the Potency [1] was “inactive”, the Potency [3] was “inactive” and the Potency [4] was “inactive”. The outcome [2] was “inactive”.

In the case of `CC(C)(C)C(=O)OCOP(=O)(COCCn1cnc2c(N)ncnc21)OCOC(=O)C(C)(C)C`, the Potency [1] is reported as “inactive”, the Potency [3] is reported as “inactive” and the outcome [2] is reported as “inactive”.

With `COC(=O)Nc1nc2ccc(S(=O)c3ccccc3)cc2[nH]1` (configuration not stated) the Potency [1] was “inactive” and the outcome [2] was “inactive”.

With `CC(C)OC(=O)C(C(=O)OC(C)C)=C1SC=CS1` the Potency [1] was “inactive”, the Potency [3] was “inactive” and the Potency [4] was “inactive”. The outcome [2] was “inactive”.

With `COc1cc(NS(=O)(=O)c2ccc(N)cc2)nc(OC)n1` the Potency [1] was “inactive”, the Potency [3] was “inactive” and the outcome [2] was “inactive”.
